EBV gp42 block: inhibitors of Epstein-Barr virus glycoprotein 42; AID 1085; 0.42% of 220,000 active; Fluorescence polarization binding assay, mP read-out; Q1HVG2; inhibition, % (tested at 21.74 µM); in the data active means inhibition above about 50%
Target sequence (Q1HVG2 whole entry, looked up): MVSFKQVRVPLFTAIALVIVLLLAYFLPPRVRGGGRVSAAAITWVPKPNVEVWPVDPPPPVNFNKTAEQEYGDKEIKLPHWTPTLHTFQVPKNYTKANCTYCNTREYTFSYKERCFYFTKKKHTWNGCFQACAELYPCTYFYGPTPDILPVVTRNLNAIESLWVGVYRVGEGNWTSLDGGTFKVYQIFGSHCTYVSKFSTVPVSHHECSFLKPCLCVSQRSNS
E coli Lon inh: E. coli protease La inhibition | 0.42% of 360,000 active | P0A9M0 | purified E. coli Lon protease, fluorescence polarization | inhibition, % at 7.94 µM | AID 602123; in the data active means inhibition above about 13%, passing the limit was not always enough;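 further: 0% = enzyme with probe and DMSO and 100% = no enzyme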
GLD-1 TGE inh: GLD-1-TGE RNA interaction inhibition (C. elegans); Q17339; purified GLD-1 + fluorescein TGE RNA, fluorescence polarization; inhibition, % at 5.96 µM; 0.44% of 320,000 active;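 active means percent inhibition above a per-plate cutoff, the plate mean of test compounds plus 3 SD, cut at about 30% in these data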;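 further: 0% = DMSO wells with GLD-1 and probe and 100% = wells lacking GLD-1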
MCL1-BIM inh: MCL1-BIM-BH3 interaction inhibition (human). Q07820. GST-MCL1 / FITC-Bim-BH3 fluorescence polarization. inhibition, % at 10.9 µM. 0.68% of 320,000 active. AID 2057;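 active means inhibition above the mean inhibition of all tested compounds plus 3 SD, set per campaign, cut at about 40% in these data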;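 further: 0% = DMSO wells and 100% = unlabeled Bim-BH3 peptide control; higher means more loss of mP so more displacement of Bim peptide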
BCLXL inh: inhibitors of human Bcl-xL. Q07817. GST-Bcl-xL / FITC-Bim BH3 peptide fluorescence polarization. inhibition, % at 10.9 µM. 0.7% of 320,000 active. AID 2129;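 active means inhibition above the mean of all tested compounds plus 3 SD, cutoff set per campaign, cut at about 30% in these data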;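 further: 0% = DMSO wells and 100% = unlabeled Bim-BH3 peptide competitor; inhibitors lower millipolarization by displacing the labeled peptide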
Target sequence (Q07817 whole entry, looked up): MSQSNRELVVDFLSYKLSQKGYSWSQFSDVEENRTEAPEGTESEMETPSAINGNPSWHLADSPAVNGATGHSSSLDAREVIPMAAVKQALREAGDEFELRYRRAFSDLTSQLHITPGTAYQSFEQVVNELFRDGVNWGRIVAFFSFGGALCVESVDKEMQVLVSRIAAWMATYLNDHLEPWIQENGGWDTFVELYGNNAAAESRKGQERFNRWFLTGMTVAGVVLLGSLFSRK
MEX-5 binding: C. elegans MEX-5 TCR-2 RNA binding activity | Q9XUB2 | MEX-5/FITC-TCR2 RNA binding, fluorescence polarization; active compounds read low | activity score (negative = inhibition of binding), % at 10 µM | 0.38% of 300,000 active;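 active means inhibition past about -25% in most replicates, and total fluorescence under double the plate's negative control median, limit read from the data; inconclusive means replicates evenly split on the limit, or fluorescence at least double controls; inactive means too little inhibition in most replicates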;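 further: 0% = DMSO and -100% = 5 µM competing unlabeled TCR2 RNA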
* hit, by the source's call; ? = inconclusive; nt = not tested or not shown. An excerpt weighted towards active compounds, which were near 1.4% of everything screened.

SMILES | EBV gp42 block | E coli Lon inh | GLD-1 TGE inh | MCL1-BIM inh | BCLXL inh | MEX-5 binding
c1ccc(-c2ccc3ccccc3n2)cc1 | nt | 1 | 3 | -1 | -2 | 0
COc1cc(C2C(C#N)=C(N)Oc3n[nH]c(-c4cccnc4)c32)cc(Br)c1O (centres undefined) | -15 | -11 | -9 | -6 | -1 | -34*
N#Cc1c(-c2ccccc2Cl)cc(-c2ccccc2)[nH]c1=S | 11 | nt | 2 | 15 | 9 | -1
CCn1c2ccccc2c(=O)c2ccccc21 | -19 | 2 | 8 | -13 | -17 | -28*
Cc1ccc(C)c(/C=C2\N=C(c3ccccc3F)OC2=O)c1 | nt | 2 | 7 | 3 | 2 | 0
CCOc1ccc2sc(NS(=O)(=O)c3ccc(OC)c(OC)c3)nc2c1 | -7 | 2 | 9 | 29 | 64* | 0
CCSc1nnc(-c2ccncc2)o1 | -9 | -4 | 5 | -1 | 1 | 1
CCOc1ccccc1-c1c2cc(O)c(=O)cc-2oc2cc(O)c(O)cc12 | 153* | 176* | nt | nt | nt | nt
O=C1C(=O)N(C2CCS(=O)(=O)C2)C(c2cccc(O)c2)/C1=C(/O)c1ccc(Cl)cc1 (centres undefined) | nt | -7 | -3 | 9 | -1 | -1
O=c1[nH]cnc2c1ncn2[C@@H]1O[C@H](COS(=O)(=O)O)[C@@H](O)[C@H]1O | nt | -7 | -2 | nt | nt | nt
O=C1CC(c2ccco2)CC2=C1C=Nc1ccccc1N2 (centres undefined) | 11 | 4 | 2 | -2 | 6 | 0
O=C(NCc1ccccc1C(F)(F)F)c1cccc2c1C(=O)c1ccc(N3CCCCC3)cc1S2(=O)=O | nt | -21 | -16 | nt | nt | nt
COc1ccccc1N1CCN(S(=O)(=O)CCNC(=O)C2CC(=O)N(c3ccccc3)C2)CC1 (centres undefined) | nt | 3 | -5 | 15 | 5 | 0
Cc1ccc(Nc2ccc(N)cc2S(=O)(=O)O)cc1 | -4 | -12 | 0 | 35 | 17 | -6
N#C/C(=C\c1ccc([N+](=O)[O-])o1)C(=O)Nc1ccc(F)cc1 | 6 | -48 | 29 | 28 | 41* | 0
Cc1ccc(C2C(C(=O)c3ccco3)=C(O)C(=O)N2c2nnc(C)s2)cc1 (centres undefined) | 77* | 8 | 34* | 25 | 31* | -11
O=C(OCC1CCNCC1)c1ccc(F)cc1 | nt | 12 | nt | nt | nt | nt
Cc1cccc(C)c1NC(=O)/C(C#N)=C/c1ccsc1 | -1 | -23 | 3 | -3 | -1 | -1
O=c1cc(-c2ccccc2)nc2c(-c3ccccc3)c(C(F)(F)F)[nH]n12 | 60* | 5 | 9 | -1 | 1 | -2
COc1cc2c3nc4n(c(=O)c3n(CC(=O)N3CCCC3)c2cc1OC)CCS4 | nt | 0 | nt | nt | nt | nt
Fc1cccc(Cl)c1CN1CCN(c2nc3ccccc3s2)CC1 | nt | -8 | nt | nt | nt | -1
Cc1ccc2sc(NNC(=O)c3cc(=O)c4ccccc4o3)nc2c1C | -8 | -4 | 0 | 15 | 2 | -64*
CCc1nn2c(=O)cc(COc3ccc(/C=C4\C(=N)N5N=C(C)SC5=NC4=O)cc3)nc2s1 | 73* | -4 | 2 | 16 | 8 | -3
CC1C(=O)NN=C1C(=O)N/N=C/c1ccco1 (centres undefined) | -1 | -2 | 9 | 3 | 2 | -26*
Oc1[nH]c(N=C2N=c3ccccc3=N2)c2ccccc12 | -12 | -1 | 0 | -2 | 0 | -38*
CC1(C(=O)N2CCN(c3ccc([N+](=O)[O-])cc3)CC2)CC1(Cl)Cl (centres undefined) | nt | -2 | 64* | 4 | 7 | 1
CCCC1c2ccc(C)n2CCN1C(=O)Nc1ccccc1Cl (centres undefined) | 13 | 11 | 21 | 45* | 41* | 0
COC1C(O)C(O)C(O)C(O)C1O (centres undefined) | nt | -7 | nt | nt | nt | nt

Source: PubChem BioAssay (several laboratories)
